Bim-Mcl-1: inhibitors of Bim peptide binding to Mcl-1, primary screen, biochemical, bead-based flow cytometry, multiplex | Induced myeloid leukemia cell differentiation protein Mcl-1 (Homo sapiens), Q07820 | Bim peptide-Mcl-1 binding | inhibition, % at 10 µM | hit rate 0.1% among 190,000 | AID 1009, 2008; in the data active = inhibition above about 40%
14-3-3 Bad PPI: inhibitors of 14-3-3 zeta/Bad binding, primary screen, biochemical, TR-FRET, bovine 14-3-3 zeta; TR-FRET 14-3-3zeta/Dy647-pBad peptide displacement, 1 h; inhibition, % at 21.7 µM; hit rate 0.71% among 220,000; AID 781, 2007;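 active = inhibition above about 70%, limit read from the data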
Mcl1 Noxa PPI: Mcl-1/Noxa binding inhibitors, primary screen, biochemical, TR-FRET, 1536-well. hit rate 1.5% among 220,000. TR-FRET Mcl-1/Noxa peptide binding, 2 h. Induced myeloid leukemia cell differentiation protein Mcl-1 (Homo sapiens), Q07820. inhibition, % at 21.7 µM;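 active = compounds that cut the protein-peptide binding signal by more than 50% relative to plate controls in a single-dose test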;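 note: His-tagged Mcl-1 with rhodamine Noxa BH3 peptide and terbium anti-His antibody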
eIF4E-4G inh: eIF4E–eIF4G protein interaction inhibitors, primary screen, biochemical, uHTS, TR-FRET, eIF4GI fragment; hit rate 0.37% among 220,000; Eukaryotic translation initiation factor 4E (Mus musculus) + Eukaryotic translation …; TR-FRET eIF4E-eIF4GI(517-606) binding, 2 h; inhibition, % at 21.7 µM;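 active = inhibition above about 30%, limit read from the data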
Target sequence (P63073 whole entry, looked up, the tested form may be a part): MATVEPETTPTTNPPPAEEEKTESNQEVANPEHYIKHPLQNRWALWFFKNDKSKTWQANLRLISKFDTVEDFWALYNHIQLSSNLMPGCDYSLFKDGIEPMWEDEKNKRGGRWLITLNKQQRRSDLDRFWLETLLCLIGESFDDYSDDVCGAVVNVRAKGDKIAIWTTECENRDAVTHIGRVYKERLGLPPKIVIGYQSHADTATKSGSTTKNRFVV
Target sequence (Q04637 whole entry, looked up, the tested form may be a part): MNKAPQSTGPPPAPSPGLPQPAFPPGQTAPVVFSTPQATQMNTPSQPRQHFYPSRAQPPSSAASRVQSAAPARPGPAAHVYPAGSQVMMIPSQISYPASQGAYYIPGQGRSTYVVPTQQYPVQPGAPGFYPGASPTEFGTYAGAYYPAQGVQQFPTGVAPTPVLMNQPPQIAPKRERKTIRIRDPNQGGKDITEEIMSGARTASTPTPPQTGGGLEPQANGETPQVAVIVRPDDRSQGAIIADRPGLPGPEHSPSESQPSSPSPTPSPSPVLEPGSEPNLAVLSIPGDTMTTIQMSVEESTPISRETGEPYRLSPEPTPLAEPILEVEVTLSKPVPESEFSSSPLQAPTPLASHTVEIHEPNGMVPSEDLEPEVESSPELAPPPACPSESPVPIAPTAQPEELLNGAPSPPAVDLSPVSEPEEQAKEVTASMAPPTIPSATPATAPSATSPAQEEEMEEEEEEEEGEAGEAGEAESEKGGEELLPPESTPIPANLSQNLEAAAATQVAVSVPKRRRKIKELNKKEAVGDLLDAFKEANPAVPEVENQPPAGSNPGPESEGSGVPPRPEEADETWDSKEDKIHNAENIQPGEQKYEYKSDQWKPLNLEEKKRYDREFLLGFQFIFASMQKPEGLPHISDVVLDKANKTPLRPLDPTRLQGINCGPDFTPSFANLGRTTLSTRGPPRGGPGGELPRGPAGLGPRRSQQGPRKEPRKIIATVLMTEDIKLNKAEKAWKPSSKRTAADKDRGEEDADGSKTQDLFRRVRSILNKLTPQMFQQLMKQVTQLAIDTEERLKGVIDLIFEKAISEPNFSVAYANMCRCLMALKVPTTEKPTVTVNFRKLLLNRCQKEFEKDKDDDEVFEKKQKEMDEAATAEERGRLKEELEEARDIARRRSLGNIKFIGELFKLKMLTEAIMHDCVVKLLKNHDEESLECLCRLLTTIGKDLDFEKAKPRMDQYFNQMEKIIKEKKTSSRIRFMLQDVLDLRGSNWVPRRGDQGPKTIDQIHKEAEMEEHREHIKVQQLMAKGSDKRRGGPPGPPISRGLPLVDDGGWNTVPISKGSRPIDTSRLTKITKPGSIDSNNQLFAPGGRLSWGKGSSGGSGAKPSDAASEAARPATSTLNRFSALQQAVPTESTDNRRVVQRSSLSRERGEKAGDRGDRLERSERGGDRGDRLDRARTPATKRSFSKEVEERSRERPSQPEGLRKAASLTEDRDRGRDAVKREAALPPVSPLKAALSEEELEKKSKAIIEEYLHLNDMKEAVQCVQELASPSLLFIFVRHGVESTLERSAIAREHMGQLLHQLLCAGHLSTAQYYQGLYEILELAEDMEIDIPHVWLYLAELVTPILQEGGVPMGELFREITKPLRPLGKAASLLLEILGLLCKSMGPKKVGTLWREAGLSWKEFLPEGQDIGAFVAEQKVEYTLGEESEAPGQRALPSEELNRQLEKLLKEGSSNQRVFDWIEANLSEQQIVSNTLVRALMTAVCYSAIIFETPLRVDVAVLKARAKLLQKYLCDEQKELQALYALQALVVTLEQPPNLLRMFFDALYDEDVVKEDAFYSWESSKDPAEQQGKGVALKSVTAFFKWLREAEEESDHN
Pf gametocyte: late stage P. falciparum gametocyte viability inhibitors, primary screen, ATP luminescence, HTS; P. falciparum stage V gametocytes, 24 h; hit rate 0.065% among 150,000; inhibition, % at 10.9 µM;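 active = inhibition above the mean plus 3 SD of compounds within the control limits, set per campaign, cut at about 38% in these data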
Mcl1 Bid PPI: Mcl-1/Bid binding inhibitors, primary screen, biochemical, TR-FRET, 1536-well; inhibition, % at 21.7 µM; Induced myeloid leukemia cell differentiation protein Mcl-1 (Homo sapiens), Q07820; TR-FRET Mcl-1/Bid-Dy647 peptide binding; AID 1021, 2008; hit rate 0.97% among 220,000;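 active = compounds that cut the binding signal by more than half at the single screening dose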;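 note: His-tagged Mcl-1 with europium anti-His antibody binding Bid BH3 peptide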
Hits are given with their value; – = inactive; · = no result shown; ! = not confirmed by another sample; [ ] = remark or other dose. In the library only some 2.7% were active in any assay of this set; here they are far more common.

SMILES	Bim-Mcl-1	14-3-3 Bad PPI	Mcl1 Noxa PPI	eIF4E-4G inh	Pf gametocyte	Mcl1 Bid PPI
C#CCOCCOCCOCCNc1nc(N2CCN(C(=O)[C@H]([C@@H](C)CC)n3cc(CCCN=C(N)N)nn3)CC2)nc(N2CCN(C(=O)[C@H]([C@@H](C)CC)n3cc(CCCN=C(N)N)nn3)CC2)n1	–	77.4	–	–	·	62.1
NS(=O)(=O)c1ccc(NC(=O)COC(=O)c2cc(Cl)ccc2[N+](=O)[O-])cc1	·	–	–	–	–	–
Cc1ccnc(NS(=O)(=O)c2ccc3c(c2)CCO3)c1	·	–	–	88	–	–
O=C1NC2(CCCCC2)C(=O)N1Cc1cccc(C(F)(F)F)c1	–	–	–	–	–	–
O=CN/C=C/c1cc(O)ccc1O	·	–	57	–	·	–
CCOC(=O)C1CCN(Cc2ccc(Cl)c(Cl)c2)CC1	–	–	–	–	·	–
Clc1cc(Br)ccc1OCCn1ccnc1	–	78	–	–	–	–
COc1cc(C(=O)OC(C)CN2CCN(C)CC2)cc(OC)c1OC (configuration not stated)	–	–	–	–	·	–
COc1cc(C2c3c(n[nH]c3C)C(=O)N2c2ccc(C)cc2)ccc1O (configuration not stated)	–	–	–	–	–	–
Oc1c(C(c2cccs2)N2CCN(c3ccccc3)CC2)ccc2cccnc12 (configuration not stated)	–	–	85	36[fluorescence artefact?]	·	65
O=C(c1cc(S(=O)(=O)N2CCC3(CC2)OCCO3)ccc1F)N1CCCCC1	–	–	–	–	–	–
CNCc1ccccc1Sc1cc(O)ccc1O	–	–	99	48[fluorescence artefact?]	–	–
COC(=O)C(C)NC(=O)CNS(=O)(=O)c1ccc(F)cc1 (configuration not stated)	–	–	–	–	–	–
CCCNS(=O)(=O)c1ccc2c(c1)n(C)c(=O)n2C	–	83.8	–	–	–	–
CCc1nnc(NC(=O)CSc2ccc(Cl)cc2)s1	·	·	·	·	–	·
CC(=O)Nc1ccc(N2CCN(c3ccc(C(F)(F)F)cn3)CC2)nc1	·	–	–	–	–	–
Nc1c(S(=O)(=O)c2cccs2)c2nc3ccccc3nc2n1/N=C/c1cccc(O)c1	–	–	73	–	–	–
O=S(=O)(Nc1cccc(-c2cn3ccsc3n2)c1)c1ccc(F)cc1	–	–	–	–	·	98
CCOC(=O)c1c(C)n(C)c2c(C)cc(O)c(OC(=O)CC)c12	–	–	–	–	–	–
CCOC(=O)CSc1nnc(-c2cccc(Cl)c2)n1CC	45	–	–	–	·	–
CCOc1ccc(/C=N/NC(=O)Cn2ccnc2C)cc1	·	–	–	–	–	–
O=C(OCc1cc(=O)n2c(n1)sc1ccccc12)c1cccc(O)c1	–	–	67	–	–	–
Cc1cc(=O)[nH]c2c(N=Nc3ccc(O)cc3)c(N)nn12	–	–	57	–	–	–
NS(=O)(=O)c1ccc(-c2ccc(/C=N/Nc3ccc(C(=O)O)cc3)o2)cc1	·	–	59.1	–	–	–
CCCCCC(=O)NC(=S)Nc1ccc(Cl)cn1	–	–	–	–	–	–
SMILES	Bim-Mcl-1	14-3-3 Bad PPI	Mcl1 Noxa PPI	eIF4E-4G inh	Pf gametocyte	Mcl1 Bid PPI
Cc1ccc(-n2c([O-])nc(-[n+]3ccccc3)c2C=O)cc1	–	–	–	–	·	–
Cc1cc(C(=O)Nc2ncn[nH]2)ccc1[N+](=O)[O-]	–	–	–	–	–	–
O=C(Nc1ccc(F)cc1)N1CCCN(c2ccc(C(F)(F)F)cn2)CC1	·	–	–	–	–	83
O=C(Cc1coc2cc3c(cc12)CCC3)OCc1cc(=O)n2c(n1)sc1ccccc12	–	–	51	–	·	–
COc1cccc(C2C3=C(N=c4s/c(=C\c5cccc(O)c5)c(=O)n42)c2ccccc2CC3)c1OC (configuration not stated)	–	–	–	–	–	–
COc1cc(/C=C(\C#N)c2nc3ccccc3s2)cc([N+](=O)[O-])c1O	–	–	99	–	–	–
Cc1cc(-c2ccccc2)nc(=O)[nH]1	–	74	–	–	·	–
O=c1oc2cc(O)ccc2c2ccccc12	–	–	–	–	·	–
Cc1ccc(S(=O)(=O)ON2C(=O)c3ccccc3C2=O)c(C)c1	–	–	71	–	–	–
CC(=O)Nc1ccc(NC(=O)COC(=O)c2cnccn2)cc1	–	–	–	–	–	–
Cc1cc(C)cc(C(=O)Nc2ccc(N3CCCC3)cc2)c1	–	–	67	–	–	–
COc1cc2c(C#N)c(N3CCCCC3)nc(N)c2c(N)n1	–	–	–	–	·	–
CN(C(=O)COC(=O)C1CCN(S(=O)(=O)c2cccs2)CC1)c1ccccc1	–	–	–	–	–	–
O=C(NC(=S)Nc1ccccc1O)c1ccc(Cl)cc1Cl	–	–	–	–	–	–
Cc1noc(C)c1COC(=O)c1cnc(Cl)c(Cl)c1	–	–	–	–	·	–
CC1=C(C)/C(=N\OS(=O)(=O)c2ccc(C)cc2)C=CC1=O	–	–	–	–	–	–
Cc1ccc2c(c1C)NC(C(=O)O)C1CC=CC21 (configuration not stated)	–	–	99	61!	·	96
Cc1nnc(NC(=O)CSc2ccc(-c3ccco3)nn2)s1	–	–	56	–	–	–
O=C(NC1CCCC1)c1cnc2n(c1=O)CCS2	–	–	–	95[fluorescence artefact?]	·	–
O=C(OCCN1C(=O)c2cccc3c(N4CCOCC4)ccc(c23)C1=O)c1cc(Cl)cc(Cl)c1	–	–	–	33[fluorescence artefact?]	·	–
COc1ccccc1N1CCN(C(=O)c2ccc(CS(=O)(=O)c3ccccc3OC)o2)CC1	–	–	–	–	–	–

Screens (PubChem)
